What was measured:
Assay in all cases: log2 ratio of Biotin-Ahx-Ub-VS probe labelling (fragment/DMSO); higher = less target engagement (more negative = stronger competition), active = hit call of the paper (q ≤ 0.05, log2 ratio ≤ -1)
Settings in all cases: compound concentration: 200 uM; treatment time: 3 h
ALG13 = target: T1, ALG13 (UniProt Q9NP73)
T1 sequence (whole entry): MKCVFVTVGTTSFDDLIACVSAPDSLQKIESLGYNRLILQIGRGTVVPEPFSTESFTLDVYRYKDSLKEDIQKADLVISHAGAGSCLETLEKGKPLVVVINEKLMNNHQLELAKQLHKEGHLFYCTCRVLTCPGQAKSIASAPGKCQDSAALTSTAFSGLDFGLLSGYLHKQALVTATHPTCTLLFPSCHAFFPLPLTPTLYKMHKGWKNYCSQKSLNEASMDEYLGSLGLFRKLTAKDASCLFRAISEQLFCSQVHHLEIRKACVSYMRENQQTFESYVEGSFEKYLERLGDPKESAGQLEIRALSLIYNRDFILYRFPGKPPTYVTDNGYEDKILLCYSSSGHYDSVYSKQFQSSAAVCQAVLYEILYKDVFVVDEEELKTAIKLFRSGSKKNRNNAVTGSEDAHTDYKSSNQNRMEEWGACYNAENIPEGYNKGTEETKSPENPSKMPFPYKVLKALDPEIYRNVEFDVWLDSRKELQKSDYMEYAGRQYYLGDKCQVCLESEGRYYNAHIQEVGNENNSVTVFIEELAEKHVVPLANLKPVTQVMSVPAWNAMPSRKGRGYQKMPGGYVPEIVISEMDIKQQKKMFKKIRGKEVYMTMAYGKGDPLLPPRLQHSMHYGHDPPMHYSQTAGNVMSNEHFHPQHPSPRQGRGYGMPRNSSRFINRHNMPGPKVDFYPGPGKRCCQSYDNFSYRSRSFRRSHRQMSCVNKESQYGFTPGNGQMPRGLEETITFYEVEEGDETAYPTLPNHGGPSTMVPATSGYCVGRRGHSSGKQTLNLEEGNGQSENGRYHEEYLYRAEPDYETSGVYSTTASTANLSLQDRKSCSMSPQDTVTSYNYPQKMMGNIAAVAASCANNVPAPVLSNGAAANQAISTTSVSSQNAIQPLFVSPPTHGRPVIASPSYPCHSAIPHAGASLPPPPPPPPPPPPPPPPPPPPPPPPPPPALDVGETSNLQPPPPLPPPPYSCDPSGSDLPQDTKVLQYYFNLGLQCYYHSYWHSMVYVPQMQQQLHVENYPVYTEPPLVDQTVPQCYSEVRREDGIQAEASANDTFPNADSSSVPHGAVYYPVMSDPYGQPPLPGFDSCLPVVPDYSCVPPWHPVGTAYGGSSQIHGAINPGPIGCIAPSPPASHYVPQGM
Outline: (§1)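 Average log2 ratios of fragment over vehicle were obtained by unpaired t-test from global-median-normalised Spectronaut label-free quantities. Proteins with ≥2 unique peptides were included. HEK293T lysate (495 µg per sample) was treated in triplicate with fragment at 200 µM or vehicle for 3 h, then with Biotin-Ahx-Ub-VS at 0.5 µM final for 1 h, and labelled DUBs were NeutrAvidin-enriched and run by diaPASEF LC-MS/MS.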

ATXN3 = ATXN3 (UniProt P54252)
Sequence of ATXN3 (P54252 whole entry): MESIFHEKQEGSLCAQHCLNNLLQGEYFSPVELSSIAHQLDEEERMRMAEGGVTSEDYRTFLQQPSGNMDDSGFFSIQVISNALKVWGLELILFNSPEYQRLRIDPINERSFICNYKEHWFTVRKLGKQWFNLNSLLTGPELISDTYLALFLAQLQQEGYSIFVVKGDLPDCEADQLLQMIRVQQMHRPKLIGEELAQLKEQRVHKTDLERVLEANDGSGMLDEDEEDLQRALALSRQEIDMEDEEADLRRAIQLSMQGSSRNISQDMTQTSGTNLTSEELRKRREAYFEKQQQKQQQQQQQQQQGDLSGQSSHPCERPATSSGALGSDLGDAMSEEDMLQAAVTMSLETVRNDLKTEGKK
Outline: as §1

BAP1 = target: T2, BAP1 (UniProt Q92560)
T2 sequence (whole entry): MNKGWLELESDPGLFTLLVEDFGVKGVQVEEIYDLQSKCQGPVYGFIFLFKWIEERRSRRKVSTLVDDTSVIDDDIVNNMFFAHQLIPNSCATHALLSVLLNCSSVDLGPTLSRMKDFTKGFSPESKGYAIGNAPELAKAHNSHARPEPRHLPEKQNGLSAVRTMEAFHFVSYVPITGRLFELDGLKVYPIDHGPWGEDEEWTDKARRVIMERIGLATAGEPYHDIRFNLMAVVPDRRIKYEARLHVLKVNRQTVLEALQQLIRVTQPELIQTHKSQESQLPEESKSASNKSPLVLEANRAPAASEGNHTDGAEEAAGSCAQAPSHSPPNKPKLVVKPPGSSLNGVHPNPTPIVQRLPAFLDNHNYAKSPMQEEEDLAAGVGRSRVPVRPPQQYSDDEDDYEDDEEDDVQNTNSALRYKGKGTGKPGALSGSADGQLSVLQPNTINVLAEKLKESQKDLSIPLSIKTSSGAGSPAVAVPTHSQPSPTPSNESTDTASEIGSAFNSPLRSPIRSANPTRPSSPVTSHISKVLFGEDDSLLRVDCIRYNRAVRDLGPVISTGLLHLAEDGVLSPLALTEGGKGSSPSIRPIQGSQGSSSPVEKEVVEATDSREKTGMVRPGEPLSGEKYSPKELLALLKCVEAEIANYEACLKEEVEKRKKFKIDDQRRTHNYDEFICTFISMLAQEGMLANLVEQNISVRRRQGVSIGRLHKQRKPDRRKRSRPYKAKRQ
Outline: as §1

EIF3F = EIF3F (UniProt O00303)
Sequence of EIF3F (O00303 whole entry): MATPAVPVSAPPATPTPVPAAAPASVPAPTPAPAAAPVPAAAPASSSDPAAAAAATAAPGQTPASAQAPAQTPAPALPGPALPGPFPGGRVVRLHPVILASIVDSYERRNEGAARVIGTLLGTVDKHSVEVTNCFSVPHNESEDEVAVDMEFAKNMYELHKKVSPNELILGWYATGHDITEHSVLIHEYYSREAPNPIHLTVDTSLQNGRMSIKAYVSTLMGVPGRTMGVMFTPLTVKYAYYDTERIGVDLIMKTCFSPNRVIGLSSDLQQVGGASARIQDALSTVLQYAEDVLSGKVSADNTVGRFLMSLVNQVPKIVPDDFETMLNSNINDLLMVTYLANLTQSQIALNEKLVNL
Outline: as §1

EIF3H = EIF3H (UniProt O15372)
Sequence of EIF3H (O15372 whole entry): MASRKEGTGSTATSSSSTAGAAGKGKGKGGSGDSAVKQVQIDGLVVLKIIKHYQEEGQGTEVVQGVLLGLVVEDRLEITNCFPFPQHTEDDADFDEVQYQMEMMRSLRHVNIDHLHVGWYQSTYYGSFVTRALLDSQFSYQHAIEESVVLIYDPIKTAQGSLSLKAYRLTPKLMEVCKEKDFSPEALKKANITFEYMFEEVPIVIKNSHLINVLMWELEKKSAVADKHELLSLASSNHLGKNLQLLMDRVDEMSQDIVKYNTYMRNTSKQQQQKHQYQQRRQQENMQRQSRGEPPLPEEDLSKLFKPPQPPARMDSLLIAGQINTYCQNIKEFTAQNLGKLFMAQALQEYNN
Outline: as §1

FAM105A = target: T3, FAM105A (UniProt Q9NUU6)
T3 sequence (whole entry): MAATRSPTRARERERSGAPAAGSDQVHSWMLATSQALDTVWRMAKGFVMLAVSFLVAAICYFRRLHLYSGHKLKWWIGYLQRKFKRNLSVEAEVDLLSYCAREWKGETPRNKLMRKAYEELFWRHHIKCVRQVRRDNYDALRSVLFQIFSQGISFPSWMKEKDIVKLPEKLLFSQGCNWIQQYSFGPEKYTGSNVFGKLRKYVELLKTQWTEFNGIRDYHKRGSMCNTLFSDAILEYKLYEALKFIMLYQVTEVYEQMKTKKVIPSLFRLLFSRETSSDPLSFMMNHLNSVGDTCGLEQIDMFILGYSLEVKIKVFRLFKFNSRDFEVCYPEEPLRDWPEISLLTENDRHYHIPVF
Outline: as §1

OTUB1 = OTUB1 (UniProt Q96FW1)
Sequence of OTUB1 (Q96FW1 whole entry): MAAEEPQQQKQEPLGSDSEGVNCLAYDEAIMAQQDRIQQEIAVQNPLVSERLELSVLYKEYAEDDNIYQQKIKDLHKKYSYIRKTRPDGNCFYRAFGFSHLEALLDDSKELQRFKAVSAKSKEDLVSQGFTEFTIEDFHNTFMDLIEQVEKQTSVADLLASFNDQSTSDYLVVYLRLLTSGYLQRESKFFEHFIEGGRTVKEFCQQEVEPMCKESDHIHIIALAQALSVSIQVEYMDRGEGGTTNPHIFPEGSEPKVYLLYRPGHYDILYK
Outline: as §1

OTUD4 = target: T4, OTUD4 (UniProt Q01804)
T4 sequence (whole entry): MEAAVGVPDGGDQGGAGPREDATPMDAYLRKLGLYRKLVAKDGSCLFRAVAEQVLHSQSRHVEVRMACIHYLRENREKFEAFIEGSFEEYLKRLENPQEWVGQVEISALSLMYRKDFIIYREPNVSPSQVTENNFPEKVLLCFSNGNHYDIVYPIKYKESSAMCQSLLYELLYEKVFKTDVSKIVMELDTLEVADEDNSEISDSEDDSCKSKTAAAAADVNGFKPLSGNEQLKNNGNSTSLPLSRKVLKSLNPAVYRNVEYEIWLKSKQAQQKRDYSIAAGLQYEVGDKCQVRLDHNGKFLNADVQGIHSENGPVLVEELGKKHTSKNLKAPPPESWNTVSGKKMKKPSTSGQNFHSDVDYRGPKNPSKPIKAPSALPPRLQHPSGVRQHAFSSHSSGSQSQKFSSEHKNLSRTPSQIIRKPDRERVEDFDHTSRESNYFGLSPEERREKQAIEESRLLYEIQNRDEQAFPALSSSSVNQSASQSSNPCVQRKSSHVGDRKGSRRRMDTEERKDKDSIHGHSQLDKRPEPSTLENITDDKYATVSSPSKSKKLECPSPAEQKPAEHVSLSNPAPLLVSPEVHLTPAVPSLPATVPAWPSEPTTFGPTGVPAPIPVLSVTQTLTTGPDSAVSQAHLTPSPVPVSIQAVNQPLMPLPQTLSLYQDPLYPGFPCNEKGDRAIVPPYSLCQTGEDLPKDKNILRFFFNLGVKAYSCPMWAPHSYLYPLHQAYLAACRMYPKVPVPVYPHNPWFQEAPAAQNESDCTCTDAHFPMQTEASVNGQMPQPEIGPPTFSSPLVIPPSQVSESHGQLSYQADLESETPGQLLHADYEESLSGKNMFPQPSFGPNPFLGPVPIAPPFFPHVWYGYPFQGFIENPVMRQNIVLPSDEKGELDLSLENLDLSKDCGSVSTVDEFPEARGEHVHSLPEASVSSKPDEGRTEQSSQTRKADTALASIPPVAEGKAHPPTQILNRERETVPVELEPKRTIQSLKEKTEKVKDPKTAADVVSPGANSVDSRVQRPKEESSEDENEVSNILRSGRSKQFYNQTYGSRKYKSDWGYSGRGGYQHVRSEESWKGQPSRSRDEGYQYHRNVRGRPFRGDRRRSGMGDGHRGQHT
Outline: as §1

OTUD5 = target: T5, OTUD5 (UniProt Q96G74)
T5 sequence (whole entry): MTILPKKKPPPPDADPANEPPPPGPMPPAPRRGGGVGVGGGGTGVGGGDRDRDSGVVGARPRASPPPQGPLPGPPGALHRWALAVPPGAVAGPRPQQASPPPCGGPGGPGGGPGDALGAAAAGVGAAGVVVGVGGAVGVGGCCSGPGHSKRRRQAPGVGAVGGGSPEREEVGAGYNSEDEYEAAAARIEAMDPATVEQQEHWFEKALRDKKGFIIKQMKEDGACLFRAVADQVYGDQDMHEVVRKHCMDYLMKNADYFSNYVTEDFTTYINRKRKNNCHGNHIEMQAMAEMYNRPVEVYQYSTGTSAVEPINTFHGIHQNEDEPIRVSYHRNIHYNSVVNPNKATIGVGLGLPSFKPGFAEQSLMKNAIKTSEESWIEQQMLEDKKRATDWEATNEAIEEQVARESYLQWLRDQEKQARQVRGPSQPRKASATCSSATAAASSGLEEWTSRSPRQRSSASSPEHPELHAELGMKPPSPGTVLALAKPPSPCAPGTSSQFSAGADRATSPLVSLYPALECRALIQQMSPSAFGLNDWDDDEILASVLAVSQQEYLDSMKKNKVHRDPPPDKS
Outline: as §1

Measured: log2 ratio of Biotin-Ahx-Ub-VS probe labelling

Cc1ccc(CC(CO)CNC(=O)CCl)cc1 (centres undefined)
inactive: ALG13 -0.289 | ATXN3 -0.385 | EIF3F 0.0794 | EIF3H 0.139 | FAM105A 0.442 | OTUB1 -0.0508 | OTUD4 -0.858 | OTUD5 -0.455
active: BAP1 -3.74
